# Test results: PubChem BioAssay (NCI)
# Several values for one entry are separate records, joined by “and”; a condition that tells them apart may be missing. Identical values can stand only once. This is part of a sample that, as a whole, favours compounds with a hit. Of some 83,000 tested, about 20% had one in any assay.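 Plates (96-well) were seeded with cells, treated with compound at one concentration, and incubated for 48 hours before percent growth was determined.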 A number with no mark means an inactive call. Activity calls are given as the source filed them.
# Tested on: HCT-15 colon
# Test: NCI-60 one-dose screen, 48 h (100 = growth as untreated, 0 = no growth, -100 = all killed)
# Details: 1 µM
# Procedure: Growth inhibition of the HCT-15 human tumor cell line is measured as a screen for anti-cancer activity. Cells are grown in 96 well plates and exposed to the test compound for 48 hours. Compounds are tested at a single concentration, which is 10^-5 M for most compounds. The reported endpoint is percent growth (GI% or GIPRCNT), where numbers from 0 - 100% represent growth inhibition, and numbers from -100% - 0 represent cell death. For example, a value of 40 represents 60% growth inhibition. A value of 0 means no net growth occurred over the course of the experiment. A value of -40 indicates 40% of cells at the beginning of the experiment died by the end of the experiment. A value of -100 means all cells are dead at the end of the experiment.
# NCI-60 Human Tumor Cell Lines Screen was performed using the standard one-dose NCI protocol, which is described in more detail at https://dtp.cancer.gov/discovery_development/nci-60/default.htm.
# Compounds with GIPRCNT values below 10 were considered active. Activity score was based on GIPRCNT using the following formula: […]
# Score is 0 for GIPRCNT values of 100 or above, 50 for GIPRCNT values of 0, and 100 for GIPRCNT values of -100.
row,SMILES,growth [%]
1,CC/C(=C(\c1ccc(O)cc1)c1ccc(OCCNC)cc1)c1ccccc1,107

# Same assay, conditions: 10 µM
row,SMILES,growth [%]
1,CC/C(=C(\c1ccc(O)cc1)c1ccc(OCCNC)cc1)c1ccccc1,69.8

# Same assay, conditions: 10 µM unless noted
row,SMILES,growth
1,O=C1CCC(N2C(=O)c3cccc(NCCCCCC(=O)N4CCN(c5ccc6nc7c(nc6c5C(F)(F)F)C(=O)c5ncccc5C7=O)CC4)c3C2=O)C(=O)N1 (stereo not given),-69.5% (active)
2,COc1c(B(O)O)cc(F)cc1-c1nc2ccc3[nH]ncc3c2c2c1COCC2,99.4%
3,CC1=C(C(=O)OC(C)C)C(c2ccc(O)cc2)NC(=O)N1 (stereo not given),105%
4,Cc1nn(-c2ccccc2)c2nc(C)n(CC(=O)N/N=C/c3cccc([N+](=O)[O-])c3)c(=O)c12,96.2%
5,Cn1cc(-c2cc(N)n3nc(-c4c[nH]c5ccccc45)cc3n2)c2cc(Br)ccc21,-76.6% (active)
6,COc1ccc(C(=O)/C=C/c2ccc3c(c2)OCCO3)cc1S(N)(=O)=O,41.9%
7,Nc1nn2c(-c3cc4cc(Br)ccc4oc3=O)ccnc2c1N=Nc1ccccc1,53.4%
8,COc1cc(CNC(=O)C[C@H](C)CCC=C(C)C)ccc1OCc1cn(-c2ccccc2Cl)nn1,53.8%
9,Fc1ccc(F)c(CNc2nc(SCCN3CCOCC3)nc3c2cnn3CC(Cl)c2ccc(Br)cc2)c1 (stereo not given),-17.6% (active)
10,COc1ccc2[nH]c(=O)cc(-n3ncc(C(=O)/C=C/c4cc(OC)c(OC)c(OC)c4)c3C)c2c1,-27.1% (active)
11,O=C(Nc1ccc(Br)cc1)Nc1ccc(-c2ccc3c(c2)NC(=O)/C3=C\c2ccc[nH]2)cc1,42.8%
12,CCOc1ccc2[nH]c(=O)c(C(c3nnnn3CC3CCCO3)N3CCN(Cc4ccccc4)CC3)cc2c1 (stereo not given),99.7%
13,CN1C(=O)/C(=C\C(=O)c2cc3ccccc3oc2=O)c2ccccc21,39.7%
14,CCCCC[C@@H]1C/C=C(\C)[C@@H](O)C(C)(C)C(=O)[C@@H](C)/C=C(\C)[C@@H]2C[C@H](O)C[C@](O)(CC(=O)O1)O2,38.4%
15,CCC(=O)c1cc(C(=O)OC)c2ccc3c4ccccc4ccc3n12,91.4%
16,CC1=NN(C2=NC(=O)C(CC(=O)Nc3ccccc3C(F)(F)F)S2)C(c2ccc(N(C)C)cc2)C1 (stereo not given),17.1%
17,O=CNc1ccc(-n2cnc3cc(-c4ccc(O)cc4)ccc32)cc1,74%
18,Cc1ccc(NC(=O)N/N=C/c2c[nH]c3ccccc23)c(C)c1,9.06% (active)
19,CC(C)C[C@H](NC(=O)[C@@H]1CCCCCCCCCCC(=O)N[C@@H](CC(=O)N2CCC[C@@H]2C2CCCC2)C(=O)N1)B(O)O,-36.7% (active)

row,SMILES,growth
1,O=c1ccc(Cn2c(C(F)(F)F)cc3c(Cl)ncnc32)c[nH]1,0.0667% (active)
2,COc1c(F)ccc(C(=O)Nc2ccc3nc(NC(=O)C4CCCN(S(=O)(=O)c5ccc(C(C)(C)C)cc5)C4)sc3c2)c1F (stereo not given),63.3%
3,Cn1cc(-c2cc(N)n3nc(-c4c[nH]c5ccccc45)cc3n2)c2cc(Cl)ccc21,-77.3% (active)
4,COc1c2c(c(Br)c3c1C(CCc1ccccc1)N(C)CC3)OCO2 (stereo not given),24.6%
5,O=C(N/N=C/c1ccc(B(O)O)s1)c1[nH]c2ccc(Br)cc2c1-c1ccccc1,-92.4% (active)
6,COc1ccc(/C=C/C(=O)c2ccc(S(=O)(=O)NCCNc3nc(N(C)C)nc(N4CCOCC4)n3)cc2)cc1,59.3%
7,CN1CCN(c2ccc3c4c(cccc24)C(=O)N(c2cccc(-c4nn(-c5ccccc5)cc4-c4nc5ccccc5s4)c2)C3=O)CC1,10.2%
8,O=C(Nc1ccc(-c2ccc3c(c2)NC(=O)/C3=C\c2ccc[nH]2)cc1)Nc1ccc(Cl)c(Cl)c1,41.4%
9,CC(=O)Nc1ccc(S(=O)(=O)Nc2ccc(-c3ccc4c(c3)NC(=O)/C4=C\c3ccc[nH]3)cc2)cc1,98.3%
10,COc1ccccc1NC(=O)N/N=C/c1c[nH]c2ccccc12,13.8%
11,Cc1cccc(C)c1Nc1nnc(-c2c[nH]c3ccccc23)o1,97.6%
12,Oc1ccc(Cl)c(Nc2ncnc3c2cnn3CC(Cl)c2ccc(Br)cc2)c1 (stereo not given),37.9%
13,Cc1nc(Nc2ccccn2)sc1C1=NNC(c2ccccc2F)C1 (stereo not given),20.8%
14,CC1(C)CC(=O)C2=C(C1)OC(N)=C(c1nc3ccccc3[nH]1)C2c1ccc(Cl)cc1 (stereo not given),39.8% and 106%
15,O=C(CSc1nc2sc3c(c2c(=O)n1-c1ccc(Cl)cc1)CCCC3)N/N=C/C=C/c1ccccc1,-57.6% (active)
16,O=c1[nH]c2ccccc2cc1CSc1ccccc1Nc1nccc(-c2ccc3c(c2)OCO3)n1,95.1%
17,COC(=O)CSC1=C(C)C(=O)C(OC)=C(OC)C1=O,86.3%
18,O=C(NNC(=O)c1ccc(OCc2nc3ccc(Cl)cc3[nH]2)cc1)Nc1ccc(Cl)c(Cl)c1,98.9%
19,COc1cncc(-c2ccc3ncnc(N4CCc5ccc(Cl)cc54)c3c2)c1,11.9%
